Reference: PubChem BioAssay (Tox21)
Unmarked numbers belong to inactive results. Where a call stands in place of a potency, no number is given. Activity calls are given as the source filed them. Unless noted, the call rests on the fitted dose curve; in most records, active means well fitted curve in the direction sought with a large enough effect in the repeat runs; inconclusive means weak or mixed curves; inactive means no such curve, though single readings can be large; an effect the other way counts as inactive or inconclusive.

Tests used:
[1] = qHTS assay for small molecule agonists of the p53 signaling pathway (AID 651631; calls by dose curve; further: nearly all actives have a fitted effect of over 15% in size)
In short: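 Read-out is beta-lactamase FRET fluorescence measured 2 h after substrate addition at room temperature, in HCT-116 cells with a p53 response element-driven reporter exposed to compounds for 16 h at 37 °C.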

[2] = qHTS assay for small molecules that induce genotoxicity in human embryonic kidney cells expressing luciferase-tagged ATAD5 (AID 651632); further: nearly all actives have a fitted effect of over 15% in size
In short: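 Quantitative HTS in HEK293T expressing luciferase-tagged ATAD5, whose levels rise upon DNA damage. Exposure ran 16 hr at 37C and 5% CO2, with luminescence read 30 min after Amplite addition at room temperature.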

[3] = qHTS assay for small molecule agonists of the p53 signaling pathway - cell viability (AID 651633; calls by dose curve; further: nearly all actives have a fitted effect of over 30% in size; further: potency means the concentration at half of the fitted maximal effect)
In short: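 p53RE-bla cells, seeded at 4,000 per well and rested 5 h at 37 C/5% CO2, received compounds in DMSO for 16 h at 37 C. CellTiter-Glo was then added, and luminescence was read after 30 min at room temperature to gauge cytotoxicity.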

[4] = qHTS assay for small molecules that induce genotoxicity in human embryonic kidney cells expressing luciferase-tagged ATAD5 - cell viability (AID 651634; calls by dose curve; further: nearly all actives have a fitted effect of over 25% in size; further: potency means the concentration at half of the fitted maximal effect)
In short: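 After 15.5 hr incubation with compound at 37C, 5% CO2, HEK293T ATAD5-luciferase cells received CellTiter-Fluor reagent; fluorescence intensity was quantified following 30 min at 37C.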

[5] = qHTS assay for small molecule disruptors of the mitochondrial membrane potential - cell viability (AID 720634; calls by dose curve;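 further: human HepG2 liver cancer cells; series mostly up to about 83 µM; nearly all actives have a fitted effect of over 20% in size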)
In short: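 ATP-based luminescent viability readout (CellTiter-Glo, 30 min, room temperature) in HepG2 cells multiplexed with the m-MPI membrane potential dye; compound exposure lasted 1 hr at 37 C.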

[6] = qHTS assay to test for compound auto fluorescence at 590 nm (red) in HepG2 cells (AID 720674)
In short: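 Rose Bengal sodium served as the red fluorophore standard. HepG2 monolayers (overnight attachment, MEM with 10% FBS) were exposed to test compounds for 1 hr at 37 C and read at Ex 540/Em 590 nm.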

[7] = qHTS assay to test for compound auto fluorescence at 460 nm (blue) in HEK293 cells (AID 720678)
In short: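 Intrinsic compound fluorescence is recorded in live HEK293 cultures after overnight incubation at 37C, 5% CO2, using excitation 405 nm and emission 460 nm. Values are referenced to triamterene.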

[8] = qHTS assay to test for compound auto fluorescence at 590 nm (red) in HEK293 cells (AID 720679)
In short: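 Red autofluorescence, HEK293 cells: 2,000 cells/well; attach 4-5 hr 37C; add 23 nL cpd or DMSO; incubate o/n 37C 5% CO2; read Ex540/Em590; Rose Bengal sodium reference.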

[9] = qHTS assay to test for compound auto fluorescence at 535 nm (green) in HEK293 cells (AID 720680)
[10] = qHTS assay to test for compound auto fluorescence at 460 nm (blue) in HEK293 cell free culture (AID 720681)
In short: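 Test compounds were pinned into cell-free culture medium (DMEM with 10% FBS) and fluorescence was read directly at Ex/Em 405/460 nm. Signals were expressed as fluorescence equivalents of triamterene, with DMSO vehicle as control.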

[11] = qHTS assay to test for compound auto fluorescence at 535 nm (green) in HEK293 cell free culture (AID 720682)
In short: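 Fluorescein serves as the green reference fluorophore; each compound's intrinsic emission at 535 nm (excitation 485 nm) is reported as an equivalent amount of that dye, measured in serum-containing DMEM without cells.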

[12] = qHTS assay to test for compound auto fluorescence at 590 nm (red) in HEK293 cell free culture (AID 720683)
In short: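 Tox21 10K library compounds were pinned into cell-free DMEM with 10% FBS and fluorescence was read at excitation 540 nm. Activity is expressed as Rose Bengal sodium equivalency.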

[13] = qHTS assay to test for compound auto fluorescence at 460 nm (blue) in HepG2 cell free culture (AID 720685)
In short: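 Cell-free plates of MEM plus 10% FBS received 23 nL compound or DMSO vehicle; blue-channel (405/460 nm) intensity scored against triamterene as reference fluorophore.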

[14] = qHTS assay to test for compound auto fluorescence at 535 nm (green) in HepG2 cell free culture (AID 720686)
[15] = qHTS assay to test for compound auto fluorescence at 460 nm (blue) in HepG2 cells (AID 720687)
In short: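 Cells (2,000/well in MEM with 10% FBS) attached overnight at 37 C, then were exposed to compound or DMSO for 1 hr at 37 C, 5% CO2. Fluorescence read at Ex/Em 405/460 nm, expressed as triamterene-equivalent signal.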

[16] = biological target: Glucocorticoid receptor (Homo sapiens) (UniProt P04150); assay: qHTS assay to identify small molecule agonists of the glucocorticoid receptor (GR) signaling pathway (AID 720691; active means well fitted activation curve with a large enough effect in the signal ratio in the repeat runs, not every such curve was filed as active; inconclusive means weak or mixed curves, or effect the other way; inactive means no such curve, though single readings can be large or run the other way; the % refers to the signal ratio; further: potency means the concentration at half of the fitted maximal effect)
Glucocorticoid receptor (Homo sapiens), sequence (P04150 whole entry, looked up): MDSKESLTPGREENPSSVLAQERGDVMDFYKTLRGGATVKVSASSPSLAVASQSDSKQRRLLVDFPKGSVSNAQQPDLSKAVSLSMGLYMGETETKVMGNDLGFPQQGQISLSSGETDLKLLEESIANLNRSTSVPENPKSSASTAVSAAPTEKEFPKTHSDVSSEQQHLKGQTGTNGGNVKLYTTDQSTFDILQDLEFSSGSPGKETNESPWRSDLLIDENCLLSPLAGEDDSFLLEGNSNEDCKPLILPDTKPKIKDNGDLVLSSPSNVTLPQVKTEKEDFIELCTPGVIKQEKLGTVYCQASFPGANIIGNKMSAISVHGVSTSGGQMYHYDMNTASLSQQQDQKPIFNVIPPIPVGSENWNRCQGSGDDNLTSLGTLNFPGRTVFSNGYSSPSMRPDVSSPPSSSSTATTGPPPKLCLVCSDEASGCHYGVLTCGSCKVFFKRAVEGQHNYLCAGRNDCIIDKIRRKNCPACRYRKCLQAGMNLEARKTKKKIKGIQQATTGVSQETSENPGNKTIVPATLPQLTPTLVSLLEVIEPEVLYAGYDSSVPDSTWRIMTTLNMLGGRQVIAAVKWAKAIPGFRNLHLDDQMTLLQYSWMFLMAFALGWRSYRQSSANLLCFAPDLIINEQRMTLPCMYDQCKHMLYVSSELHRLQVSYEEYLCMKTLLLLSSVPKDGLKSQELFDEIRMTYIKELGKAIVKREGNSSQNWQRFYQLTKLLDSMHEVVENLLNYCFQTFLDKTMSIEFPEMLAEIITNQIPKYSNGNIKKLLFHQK
In short: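 Cells: GR-bla HeLa, endogenous GR with stably integrated GRE-beta-lactamase reporter. Treatment 18 h, 37 C, compounds delivered in DMSO. Detection via LiveBLAzer B/G FRET substrate, 2 h RT, fluorescence intensity.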

[17] = biological target: Glucocorticoid receptor (Homo sapiens) (UniProt P04150); assay: qHTS assay to identify small molecule antagonists of the glucocorticoid receptor (GR) signaling pathway (AID 720692; active means well fitted inhibition curve with a large enough effect in the signal ratio in the repeat runs, not every such curve was filed as active; inconclusive means weak or mixed curves, or effect the other way; inactive means no such curve, though single readings can be large or run the other way; the % refers to the signal ratio)
In short: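 Quantitative HTS in antagonist format: HeLa cells expressing endogenous GR and a stably integrated GRE-bla reporter, stimulated with 5 nM dexamethasone (final) alongside test compounds for 18 h.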

[18] = qHTS assay to test for compound auto fluorescence at 590 nm (red) in HepG2 cell free culture (AID 720684)
In short: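 Ex 540 / Em 590 nm read of compound in cell-free MEM (10% FBS). Rose Bengal sodium reference.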

[19] = qHTS assay for small molecule disruptors of the mitochondrial membrane potential (AID 720635); further: potency means the concentration at half of the fitted maximal effect
In short: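 HepG2 cells (2,000/well) attached overnight at 37C, then took compound for 1 hr at 37C, 5% CO2. Mito-MPS dye was added for 30 min; fluorescence was read at 490/535 nm (monomers) and 540/590 nm (aggregates).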

[20] = qHTS assay to test for compound auto fluorescence at 535 nm (green) in HepG2 cells (AID 720675)

| SMILES | Potency [1] | Potency [2] | Potency [3] | Potency [4] | outcome [5] | outcome [6] | Potency [7] | outcome [8] | outcome [9] | Potency [10] | outcome [11] | outcome [12] | Potency [13] | outcome [14] | Potency [15] | Potency [16] | Potency [17] | outcome [18] | Potency [19] | outcome [20] |
| --- | --- | --- | --- | --- | --- | --- | --- | --- | --- | --- | --- | --- | --- | --- | --- | --- | --- | --- | --- | --- |
| O=CNNC=O | inactive | inactive | inactive | inactive | inactive | inactive | inactive | inactive | inactive | inactive | inactive | inactive | inactive | inactive | inactive | inactive | inactive |  |  |  |
| CC(C)CC(O)CC(C)C | inactive | inactive | inactive | inactive | inactive | inactive | inactive | inactive | inactive | inactive | inactive | inactive | inactive | inactive | inactive | inactive | inactive | inactive |  |  |
| CC(=O)OCCC1CCCCC1 | inactive | inactive | inactive |  | inactive | inactive | inactive | inactive | inactive | inactive | inactive | inactive | inactive | inactive | inactive | inactive | inactive | inactive | inactive | inactive |
| CNc1c2c(nn1C)CCCC2 | inactive | inactive | inactive | inactive | inactive | inactive | inactive | inactive |  | inactive | inactive | inactive | inactive | inactive | inactive | inactive | inactive |  |  | inactive |
| O=[N+]([O-])c1ccc2ncccc2c1 | inactive | inactive | inactive | inactive | inactive | inactive | inactive | inactive |  | inactive | inactive | inactive | inactive | inactive | inactive | inactive |  | inactive |  | inactive |
| Cc1ccc(Cl)cc1N | inactive | inactive | inactive | inactive | inactive | inactive | inactive | inactive |  | inactive | inactive | inactive | inactive | inactive | inactive | inactive | inactive | inactive |  | inactive |
| CC(=O)OCC(=O)[C@@]1(OC(C)=O)[C@@H](C)C[C@H]2[C@@H]3C[C@H](F)C4=CC(=O)C=C[C@]4(C)[C@@]3(F)[C@@H](O)C[C@@]21C | inactive | inactive | inactive | inactive | inactive | inactive | inactive | inactive | inactive | inactive | inactive | inactive | inactive | inactive | inactive | 0.0379 µM [inconclusive] (active) |  | inactive |  |  |
| CCC1CCC(CCC(=O)O)C1 (configuration not stated) | inactive | inactive | inactive |  | inactive | inactive | inactive | inactive |  | inactive | inactive | inactive | inactive | inactive | inactive | inactive |  | inactive | inactive | inactive |
| COc1ccc(C(=O)NCc2ccc(OCCN(C)C)cc2)cc1OC | inactive | inactive | inactive |  | inactive | inactive | inactive | inactive | inactive | inactive | inactive | inactive | inactive | inactive | inactive | inactive | inactive | inactive | inactive | inactive |
| CNS(=O)(=O)c1cc(C(=O)N2CCC(CCN3C4CCC3CC(n3c(C)nc5ccccc53)C4)(c3cccc(F)c3)CC2)c(Cl)cc1F (configuration not stated) | inactive | inactive | 48.6 µM (active) |  | inactive | inactive | inactive |  | inactive | inactive | inactive | inactive | inactive | inactive | inactive |  |  | inactive |  | inactive |
| Cc1c(C2(c3cc(Br)c(O)c(Br)c3C)OS(=O)(=O)c3ccccc32)cc(Br)c(O)c1Br | inactive | inactive |  | 8.38 µM (active) |  | inactive | inactive | inactive |  | inactive | inactive | inactive | inactive | inactive | inactive | inactive |  | inactive |  | inactive |
| c1ccc(CNc2ncnc3c2ncn3C2CCCCO2)cc1 (configuration not stated) | inactive |  | inactive | inactive | inactive | inactive | inactive | inactive |  | inactive | inactive | inactive | inactive | inactive | inactive | inactive | inactive | inactive |  | inactive |
| CCOC(=O)c1ccc(NC(=O)CN2CCCCC2)cc1 |  | inactive | inactive | inactive | inactive | inactive | inactive | inactive | inactive | inactive | inactive | inactive | inactive | inactive | inactive | inactive | inactive | inactive | inactive | inactive |
| COc1ccc(-c2cc(C(F)F)nn2-c2ccc(S(N)(=O)=O)cc2)cc1F | inactive | inactive | inactive |  | inactive | inactive | inactive | inactive | inactive | inactive | inactive | inactive | inactive | inactive | inactive |  |  | inactive |  | inactive |
| CC(=O)c1ccc[nH]1 | inactive | inactive | inactive |  | inactive | inactive | inactive |  | inactive | inactive | inactive | inactive | inactive | inactive | inactive | inactive | inactive | inactive | inactive | inactive |
| CC(C)(C)C1(CCc2ccc(Cl)cc2)CO1 (configuration not stated) |  | inactive | inactive | inactive | inactive | inactive | inactive | inactive | inactive | inactive | inactive | inactive | inactive | inactive | inactive |  |  | inactive | 19.3 µM (active) | inactive |
| COc1ccc(-n2nc(C(F)F)cc2-c2ccc(S(C)=O)cc2)cc1 (configuration not stated) | inactive | inactive |  | inactive | inactive | inactive | inactive | inactive | inactive | inactive | inactive | inactive | inactive | inactive | inactive | inactive | inactive |  | inactive | inactive |
| COc1ccc(-c2cc(=S)ss2)cc1 | inactive |  | inactive | inactive | inactive | inactive | inactive | inactive |  | inactive | inactive | inactive | inactive | inactive | inactive | inactive |  | inactive | 2.11 µM (active) |  |
| O=C(O)c1ccc(O)cc1O | inactive |  | inactive | inactive | inactive | inactive | inactive | inactive | inactive | inactive | inactive | inactive | inactive | inactive | inactive | inactive |  | inactive |  | inactive |
